Bioassay records as filed in PubChem.
The list is not random: actives were taken first. Their share in the collection is about 11%.
Tau fibril FP = inhibitors of human tau fibril formation; P10636; AID 1468; K18 P301L tau heparin fibrillization, Alexa594 FP, 6 h; Potency, µM (titrated, usually from 57.7 µM), without a hit: top-dose activity, negative = inhibition, most hits filed as inhibitors; 0.39% of 280,000 active; further: potency means the concentration at half of the fitted maximal effect; nearly all actives have a fitted effect of over 55% in size
Target sequence (P10636 561-689 P618L limits assumed): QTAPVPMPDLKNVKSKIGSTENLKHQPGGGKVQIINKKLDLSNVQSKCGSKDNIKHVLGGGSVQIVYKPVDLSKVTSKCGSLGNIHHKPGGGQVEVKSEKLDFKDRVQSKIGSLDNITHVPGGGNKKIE
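Human tau K18 […] P301L fragment, 15 uM unlabeled plus 0.24 uM Alexa 594-labeled tau (final), with compound and 20 uM heparin in 100 mM sodium acetate pH 7; 6 hr at 37 C, then Alexa 594 FP read.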
G9a inh = G9a (human) methyltransferase inhibition; Q96KQ7; G9a H3K9 monomethylation, AlphaScreen, 2 h; Potency, µM (titrated, usually from 102 µM), for the others: at the highest dose activity, negative = inhibition, hits mostly inhibitors; 8.8% of 350,000 active; AID 504332; further: potency means the concentration at half of the fitted maximal effect; nearly all actives have a fitted effect of over 75% in size
Target sequence (Q96KQ7 913-1193 limits assumed): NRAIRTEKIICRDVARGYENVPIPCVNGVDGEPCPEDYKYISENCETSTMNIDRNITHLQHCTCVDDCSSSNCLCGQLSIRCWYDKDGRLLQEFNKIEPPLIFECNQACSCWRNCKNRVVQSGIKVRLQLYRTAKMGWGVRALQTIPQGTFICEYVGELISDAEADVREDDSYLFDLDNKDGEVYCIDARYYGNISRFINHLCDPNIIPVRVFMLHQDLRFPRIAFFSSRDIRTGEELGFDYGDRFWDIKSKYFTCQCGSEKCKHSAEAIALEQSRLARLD
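Signal arises when biotinylated H3K9 peptide, once monomethylated, bridges streptavidin donor and antibody-captured acceptor beads. Enzyme at 20 nM was preincubated 15 min with test compounds; peptide 500 nM and SAM 20 uM then reacted for 2 h.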
Tau fibril ThT = blocks human tau fibril formation measured by thioflavin T; P10636; recombinant tau K18 P301L, heparin-induced fibrillization, ThT fluorescence; Potency, µM (highest dose often 57.4 µM), for the others: top-dose activity, negative = inhibition, usual class: inhibitors; 2.1% of 270,000 active; further: potency means the concentration at half of the fitted maximal effect; nearly all actives have a fitted effect of over 55% in size
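Recombinant human tau K18 fragment […] carrying P301L, 15 uM unlabeled plus 0.24 uM Alexa 594-labeled, was fibrillized with 20 uM heparin in 100 mM sodium acetate pH 7 for 6 hr at 37 C; 30 uM ThT fluorescence read after 1 hr.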
Sfp PPTase inh = inhibitors of Bacillus subtilis Sfp phosphopantetheinyl transferase. Biochemical Sfp PPTase activity, qHTS. Potency, µM, without a hit: largest response in the series, negative = inhibition, most hits filed as inhibitors. 3.5% of 310,000 active;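 further: the enzyme is Sfp with the accession as filed and its product quenches rhodamine fluorescence; potency means the concentration at half of the fitted maximal effect; 0% = enzyme reaction without inhibitor and -100% = no enzyme wells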
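Compounds were incubated with enzyme (final 15 nM) for 15 min at room temperature before substrate addition started the reaction. Fluorescence at 525 nm excitation, 598 nm emission was recorded immediately and after 30 minutes.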
Coupling enz = coupling enzyme interference in Giardia aldolase counter-screen; coupling enzyme system counterscreen, AmpLite Red fluorescence; activity change, negative = inhibition, % at 58.2 µM, hits read low; 0.67% of 290,000 active; in the data active means activity change below about -30%
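Activity here indicates interference with the coupling reaction, not aldolase inhibition. Compounds at 57.5 uM final met coupling enzymes for 10 min at RT; substrate and AmpLite Red detection followed, with a 525/598 nm fluorescence read after 20 min.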
Tau fluor cs = counter-screen for tau fibril formation inhibitors; tau K18 P301L (four-repeat tau fragment) Alexa594 fluorescence, heparin fibrillization; Potency, µM (series often up to 57.7 µM), for inactives: top-dose activity change, negative = decrease; 0.93% of 280,000 active; further: potency means the concentration at half of the fitted maximal effect; nearly all actives have a fitted effect of over 55% in size
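Human K18 P301L tau (15 uM unlabeled plus 0.24 uM Alexa 594-labeled, final) in 100 mM sodium acetate pH 7 was mixed with compound and 20 uM heparin and incubated 6 hr at 37 C.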
An asterisk follows results filed as active; ? = inconclusive; · = not tested or not shown; ! = not active in a repeat; [ ] = remark or other dose. Unless noted, the call rests on the fitted dose curve; in most records, active means well fitted curve in the direction sought with a large enough effect; inconclusive means small, poorly fitted or top-dose-only effect, or another doubt; inactive means no such curve, though single readings can be large; an effect the other way counts as inactive or inconclusive. Unless noted, on the % scale 0 is the no-effect control and ±100 the full control effect.

SMILES	Tau fibril FP	G9a inh	Tau fibril ThT	Sfp PPTase inh	Coupling enz	Tau fluor cs
COc1ccc(C(C)=O)cc1CSc1nnc(Nc2ccc(C)cc2C)s1	11%	35µM*	?	7%	2	-22%
COc1cc(NC(=O)CN(c2cc(C)cc(C)c2)S(=O)(=O)c2c(C)[nH]c(=O)[nH]c2=O)cc(OC)c1	-2%	8%	-7%	4%	·	-10%
Cc1cc(C)nc(N(C#N)S(=O)(=O)c2ccc(Br)cc2)n1	-7%	-33%[59 µM]	-16%	5%	-1	-5%
CN1C(=O)NC(c2ccc([N+](=O)[O-])cc2)C2=C1CC(C)(C)CC2=O (stereo unspecified)	·	10%	·	6%	1	·
Cc1cccnc1NC(=S)NCCc1ccccc1	3%	0.71µM*	-17%	40µM*	1	-19%
Cc1cc(C)n2nc(SCc3nnc(-c4ccc(F)cc4)o3)nc2n1	-1%	32µM*	-5%	-16%	-1	-5%
O=C(O)CCc1nn2c3ccccc3n(CC(=O)c3cccs3)c2nc1=O	-2%	11%	-4%	4%	1	-7%
CCN(Cc1ccncc1)C(=O)c1cc(COc2ccc(F)cc2F)on1	·	40µM*	·	-4%	·	·
Cc1csc(NC(=O)CCCNC(=O)c2ccc(Cl)cc2)n1	·	-5%[12.7 µM]	·	·	·	·
Cc1ccc(C2=NOC(=O)/C2=C\c2ccc(C)o2)cc1	0%	·	?	40µM*	1	-21%
S=c1[nH]nc(COc2ccccc2)n1/N=C/c1cccnc1	-5%	1.8µM*	-6%	-5%	5	-1%
O=C(OCc1csc(Nc2ccccc2)n1)c1ccc(Cl)cc1	?	?	?	-9%	-1	13µM*[quencher]
c1ccc(-c2ccc(OCCCn3cncn3)cc2)cc1	-3%	?	?	-25%	1	-17%
CCC(=O)c1ccccc1OCCN1CCN(Cc2ccccc2)CC1	-2%	·	-9%	56µM*	1	0%
N=c1c(-c2nc3ccccc3[nH]2)cc(C(=O)c2cccs2)nn1-c1ccccc1	-4%	-36%[59 µM]	-2%	10%	3	-4%
O=C(/C=C/c1cccc(F)c1)c1ccc(N2CCOCC2)cc1	1%	2%	13µM*	-13%	1	?
O=Cc1ccc2cccnc2n1	4%	40µM*	-5%	16µM*	1	9%
C=CCNC(=S)N1CCN(Cc2ccccc2)CC1	0%	7.9µM*	-8%	-16%	4	-7%
CCOc1ccc(C2C(C(=O)Nc3ccccc3)=C(C)Nc3nc(-c4ccccc4)nn32)cc1OC (stereo unspecified)	1%	19%[59 µM]	?	·	·	?
Cc1cccc(N2CCN(c3nc4ccc(C)cc4n4cnnc34)CC2C)c1 (stereo unspecified)	-3%	?	?	·	·	?
COC(=O)C1=C(C)N(Cc2ccccc2)C(=NCCCCO)N[C@H]1c1ccccc1	·	79µM*!	·	6%	0	·
CCNc1nc(NCC)nc(N(CC)C(N)=S)n1	-9%	1.8µM*	-13%	-30%	-1	-18%
CCOc1ccc(Nc2nc(C)c(NC(=O)c3cccc(F)c3)c(Nc3ccc(OCC)cc3)n2)cc1	10%	20µM*	?	·	·	7.9µM*[quencher]
C=C(C)C(O)C(CC/C=C(\C)C(=O)OCC)OC (stereo unspecified)	-2%[11.6 µM]	·	7%[11.5 µM]	-1%	1	6%[11.6 µM]
Fc1ccccc1-n1ncc2c1ncn1nc(COc3ccc(Cl)cc3)nc21	?	10%[59 µM]	?	·	·	2%
O=[N+]([O-])c1ccc(S(=O)(=O)N/N=C/c2ccc3c(c2)OCO3)cc1	·	50µM*	·	0%	0	·
